“And” between values parts separate entries of the source, which are not always exact repeats. Equal entries are not always repeated. About 2,000 (36%) of roughly 5,500 compounds were called active. Roughly 18% stayed inconclusive and do not appear here. This is one part of the list. Values without a mark were called inactive. No stated cut-off is given here; in the data, active means normalized growth mostly below about 0.91 (no sharp cut-off); inconclusive means no clear call, values can overlap the other calls; inactive means mostly above about 0.92.
Test: chemical genetic growth profiling, strain panel (AID 1159580);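 further: tested at 20 µM; growth read once vehicle control cultures reached saturation at 30 °C; 1 = growth at the plate median or of vehicle wells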
Conditions: S. cerevisiae deletion strains, growth OD

With `C[C@H]1COc2c(N3CCN(C)CC3)c(F)cc3c(=O)c(C(=O)O)cn1c23` as the compound, how does the normalized growth (locus YAL013W, strain DEP1, stronger effect = lower value) read?
Its normalized growth is 1.

And the normalized growth (locus YAL021C, strain ccr4, stronger effect = lower value)?
The normalized growth was 1.02.

And the normalized growth (locus YAL026C, strain drs2, stronger effect = lower value)?
The normalized growth was 1.03.

What about the normalized growth (locus YAL030W, strain snc1, stronger effect = lower value) of the same compound?
The normalized growth was 1.02.

And the normalized growth (locus YBR009C, strain hhf1, stronger effect = lower value)?
The normalized growth was 1.01.

What about the normalized growth (locus YBR021W, strain FUR4, stronger effect = lower value) of the same compound?
The normalized growth was 0.995.

And the normalized growth (locus YBR023C, strain chs3, stronger effect = lower value)?
Its normalized growth is 1.02.

What about the normalized growth (locus YBR171W, strain sec66, stronger effect = lower value) of the same compound?
Its normalized growth is 1.04.

And the normalized growth (locus YBR229C, strain ROT2, stronger effect = lower value)?
Its normalized growth is 1.

What about the normalized growth (locus YBR231C, strain swc5, stronger effect = lower value) of the same compound?
Its normalized growth is 1.02.

And the normalized growth (locus YBR279W, strain paf1, stronger effect = lower value)?
Its normalized growth is 1.02.

What about the normalized growth (locus YCL011C, strain gbp2, stronger effect = lower value) of the same compound?
Its normalized growth is 0.259 (active).

And the normalized growth (locus YCL016C, strain dcc1, stronger effect = lower value)?
Its normalized growth is 1.02.

And the normalized growth (locus YCL029C, strain bik1, stronger effect = lower value)?
Its normalized growth is 1.02.

And the normalized growth (locus YCL061C, strain MRC1, stronger effect = lower value)?
The normalized growth was 1.04.

And the normalized growth (locus YCL069W, strain vba3, stronger effect = lower value)?
The normalized growth was 1.02.

What about the normalized growth (locus YCR088W, strain abp1, stronger effect = lower value) of the same compound?
Its normalized growth is 1.02.

And the normalized growth (locus YDL005C, strain med2, stronger effect = lower value)?
Its normalized growth is 1.04.

And the normalized growth (locus YDL035C, strain GPR1, stronger effect = lower value)?
Its normalized growth is 1.02.

And the normalized growth (locus YDL040C, strain nat1, stronger effect = lower value)?
The normalized growth was 1.02.

And the normalized growth (locus YDL074C, strain BRE1, stronger effect = lower value)?
The normalized growth was 1.01.

What about the normalized growth (locus YDL101C, strain DUN1, stronger effect = lower value) of the same compound?
The normalized growth was 0.999.

What about the normalized growth (locus YDL134C, strain PPH21, stronger effect = lower value) of the same compound?
The normalized growth was 1.01.

And the normalized growth (locus YDL185W, strain tfp1, stronger effect = lower value)?
The normalized growth was 1.02.

What about the normalized growth (locus YDL192W, strain arf1, stronger effect = lower value) of the same compound?
The normalized growth was 1.02.

And the normalized growth (locus YDR001C, strain nth1, stronger effect = lower value)?
Its normalized growth is 1.02.

What about the normalized growth (locus YDR069C, strain doa4, stronger effect = lower value) of the same compound?
Its normalized growth is 1.04.

What about the normalized growth (locus YDR101C, strain arx1, stronger effect = lower value) of the same compound?
Its normalized growth is 1.01.

What about the normalized growth (locus YDR137W, strain rgp1, stronger effect = lower value) of the same compound?
Its normalized growth is 0.989.

What about the normalized growth (locus YDR150W, strain NUM1, stronger effect = lower value) of the same compound?
The normalized growth was 0.999.

And the normalized growth (locus YDR159W, strain sac3, stronger effect = lower value)?
Its normalized growth is 1.03.

And the normalized growth (locus YDR162C, strain NBP2, stronger effect = lower value)?
The normalized growth was 0.989.

What about the normalized growth (locus YDR195W, strain ref2) of the same compound?
The normalized growth was 0.993.

And the normalized growth (locus YDR297W, strain sur2, stronger effect = lower value)?
The normalized growth was 1.02.

What about the normalized growth (locus YDR318W, strain mcm21, stronger effect = lower value) of the same compound?
Its normalized growth is 1.02.

And the normalized growth (locus YDR334W, strain swr1, stronger effect = lower value)?
The normalized growth was 1.01.

And the normalized growth (locus YDR335W, strain msn5, stronger effect = lower value)?
The normalized growth was 1.02.

What about the normalized growth (locus YDR388W, stronger effect = lower value) of the same compound?
The normalized growth was 1.01.

What about the normalized growth (locus YDR392W, strain spt3, stronger effect = lower value) of the same compound?
The normalized growth was 1.04.

What about the normalized growth (locus YDR502C, strain sam2, stronger effect = lower value) of the same compound?
The normalized growth was 1.01.

What about the normalized growth (locus YEL003W, strain gim4, stronger effect = lower value) of the same compound?
Its normalized growth is 1.01.

What about the normalized growth (locus YEL037C, strain rad23, stronger effect = lower value) of the same compound?
Its normalized growth is 1.03.

And the normalized growth (locus YEL061C, strain CIN8 (second series), stronger effect = lower value)?
The normalized growth was 1.04.

What about the normalized growth (locus YEL061C, strain CIN8, stronger effect = lower value) of the same compound?
Its normalized growth is 0.993.

What about the normalized growth (locus YER015W, strain faa2, stronger effect = lower value) of the same compound?
The normalized growth was 1.01.

What about the normalized growth (locus YER016W, strain bim1, stronger effect = lower value) of the same compound?
Its normalized growth is 1.02.

And the normalized growth (locus YER110C, stronger effect = lower value)?
Its normalized growth is 1.02.

And the normalized growth (locus YER111C, strain swi4, stronger effect = lower value)?
Its normalized growth is 1.03.

What about the normalized growth (locus YER155C, strain BEM2 (second series), stronger effect = lower value) of the same compound?
The normalized growth was 1.03.

What about the normalized growth (locus YER155C, strain BEM2, stronger effect = lower value) of the same compound?
The normalized growth was 1.01.

What about the normalized growth (locus YER167W, strain BCK2, stronger effect = lower value) of the same compound?
The normalized growth was 1.

What about the normalized growth (locus YFR010W, strain ubp6, stronger effect = lower value) of the same compound?
The normalized growth was 1.03.

And the normalized growth (locus YGL078C, strain dbp3, stronger effect = lower value)?
The normalized growth was 1.02.

What about the normalized growth (locus YGL086W, strain mad1, stronger effect = lower value) of the same compound?
The normalized growth was 1.01.

And the normalized growth (locus YGL167C, strain pmr1, stronger effect = lower value)?
Its normalized growth is 1.03.

What about the normalized growth (locus YGL173C, strain kem1, stronger effect = lower value) of the same compound?
The normalized growth was 1.01.

What about the normalized growth (locus YGL227W, strain vid30, stronger effect = lower value) of the same compound?
The normalized growth was 1.02.

What about the normalized growth (locus YGL240W, strain doc1, stronger effect = lower value) of the same compound?
Its normalized growth is 1.02.

What about the normalized growth (locus YGL248W, strain PDE1, stronger effect = lower value) of the same compound?
Its normalized growth is 1.

What about the normalized growth (locus YGL253W, strain hxk2, stronger effect = lower value) of the same compound?
Its normalized growth is 1.01.

What about the normalized growth (locus YGR078C, strain PAC10, stronger effect = lower value) of the same compound?
Its normalized growth is 0.998.

And the normalized growth (locus YGR135W, strain pre9, stronger effect = lower value)?
Its normalized growth is 1.01.

And the normalized growth (locus YGR229C, strain SMI1, stronger effect = lower value)?
Its normalized growth is 0.989.

What about the normalized growth (locus YGR252W, strain gcn5, stronger effect = lower value) of the same compound?
Its normalized growth is 0.996.

What about the normalized growth (locus YHR013C, strain ard1, stronger effect = lower value) of the same compound?
The normalized growth was 1.02.

And the normalized growth (locus YHR027C, strain rpn1, stronger effect = lower value)?
The normalized growth was 1.01.

What about the normalized growth (locus YHR030C, strain SLT2, stronger effect = lower value) of the same compound?
The normalized growth was 1.01 and 0.977.

What about the normalized growth (locus YHR079C, strain IRE1 (second series), stronger effect = lower value) of the same compound?
Its normalized growth is 1.01.

And the normalized growth (locus YHR079C, strain IRE1, stronger effect = lower value)?
The normalized growth was 0.991.

And the normalized growth (locus YHR094C, strain hxt1, stronger effect = lower value)?
The normalized growth was 1.01.

What about the normalized growth (locus YHR129C, strain ARP1, stronger effect = lower value) of the same compound?
Its normalized growth is 1.01.

And the normalized growth (locus YHR142W, strain chs7, stronger effect = lower value)?
The normalized growth was 1.02.

And the normalized growth (locus YHR200W, strain rpn10, stronger effect = lower value)?
The normalized growth was 1.02.

And the normalized growth (locus YIL066C, strain RNR3, stronger effect = lower value)?
The normalized growth was 1.

What about the normalized growth (locus YIL073C, strain SPO22, stronger effect = lower value) of the same compound?
The normalized growth was 1.05.

And the normalized growth (locus YIL125W, strain kgd1, stronger effect = lower value)?
Its normalized growth is 1.01.

What about the normalized growth (locus YIR030C, strain dcg1, stronger effect = lower value) of the same compound?
The normalized growth was 1.03.

And the normalized growth (locus YJL092W, strain hpr5, stronger effect = lower value)?
Its normalized growth is 1.03.

What about the normalized growth (locus YJL095W, strain BCK1 (second series), stronger effect = lower value) of the same compound?
Its normalized growth is 1.02.

What about the normalized growth (locus YJL095W, strain BCK1, stronger effect = lower value) of the same compound?
Its normalized growth is 1.02 and 0.996.

And the normalized growth (locus YJL115W, strain asf1, stronger effect = lower value)?
The normalized growth was 1.04.

And the normalized growth (locus YJL129C, strain trk1, stronger effect = lower value)?
Its normalized growth is 1.04.

And the normalized growth (locus YJL134W, strain LCB3, stronger effect = lower value)?
The normalized growth was 1.

What about the normalized growth (locus YJL154C, strain vps35, stronger effect = lower value) of the same compound?
The normalized growth was 1.01.

And the normalized growth (locus YJL164C, strain tpk1, stronger effect = lower value)?
The normalized growth was 1.01.

What about the normalized growth (locus YJL166W, strain qcr8, stronger effect = lower value) of the same compound?
The normalized growth was 1.02.

And the normalized growth (locus YJL168C, strain set2, stronger effect = lower value)?
Its normalized growth is 1.01.

And the normalized growth (locus YJL187C, strain SWE1 (second series), stronger effect = lower value)?
The normalized growth was 1.01.

And the normalized growth (locus YJL187C, strain SWE1, stronger effect = lower value)?
Its normalized growth is 1.01.

And the normalized growth (locus YJR043C, strain POL32, stronger effect = lower value)?
The normalized growth was 0.998.

What about the normalized growth (locus YJR066W, strain TOR1, stronger effect = lower value) of the same compound?
Its normalized growth is 0.944.

From PubChem BioAssay AID1159580 (chemical genetic matrix, 2015)
